Our source for the outcome values is PubChem BioAssay AID837 (The Scripps Research Institute Molecular Screening Center, 2007).

Calls of active or inactive are those of the source.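 How the source made its calls: active means relative FRET score above 0.01, or acceptor fluorescence over 30% below the sample-well median; inactive means the rest.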

Chain of Protein Rev (Human immunodeficiency virus type 1 group M subtype B (isolate WMJ22)) (P05866 whole entry, looked up): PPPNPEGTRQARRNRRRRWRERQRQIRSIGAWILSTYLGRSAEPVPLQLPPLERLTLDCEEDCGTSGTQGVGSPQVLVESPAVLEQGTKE

The experiment has as its target Protein Rev (Human immunodeficiency virus type 1 group M subtype B (isolate WMJ22)) (UniProt P05866). The experiment in a line: HIV-1 Rev-RRE binding inhibitors, retest, confirmation, biochemical, FRET, acceptor and relative FRET calls (AID 837).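 Further: relative FRET combines rise in Cy5 acceptor with fall in fluorescein donor.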 The settings on record: Fl-Rev peptide / Cy5-RRE RNA FRET, 1536-well; at 8 µM.
Regarding `Cc1ccc(Nc2nc(N)nc(CSc3nnnn3-c3ccccc3)n2)cc1`, the result was inactive. Consider `Nc1cccc2nc3ccccc3cc12`, for which the compound was called inactive. Consider `OC(COc1ccc(C2C=CCC2)cc1)CN1CCCCC1` (stereo not given), for which the result was inactive. Under `COc1ccc(Nc2nc(N3CCCCC3)c3ccccc3n2)cc1` stands “inactive”; under `COC(=O)c1c(C(=O)OC)n(CCCN)c2ccc(C)cc12`, “active”. `CCCCOC(=O)Cn1c(=N)n(CCN(CC)CC)c2ccccc21`: the result was inactive. `N=c1c2c(n(Cc3ccc(F)cc3)c3c1CCC3)CCC2`: the result was inactive.

For the compound `c1ccc(CSc2ncnc3c2cnn3Cc2ccccc2)cc1`, the compound was classed as inactive. Next, `Cc1ccc(C(=O)NNC(=O)CSc2nnc3c(n2)[nH]c2ccc(F)cc23)cc1`: “active; quenches the donor”. In the case of `CCCCCCC1CC(CSC(=N)N)OC1=O` (stereo not given), the call was inactive.

As to `Nc1nc(Nc2ccc(Cl)cc2)nc2ccccc12`, the outcome was active.

`CCOc1ccc2nc3ccc4[nH]onc4c3c2c1`: the compound was called inactive. For `Cc1ccc2[nH]c(=O)c3cc(C(=O)NCCN4CCN(C)CC4)sc3c2c1`, the result was inactive. As to `CC12Cc3ccc4ccccc4c3C=C1C[N+](C)(C)C2` (stereo not given), the outcome was inactive.

Take `CN1/C(=C\C=Nc2ccc3ccccc3c2)C(C)(C)c2ccccc21`: the call was inactive. In the case of `FC(F)(F)c1cc(-c2ccco2)nc(NCc2ccc(Cl)cc2)n1`, the compound was called inactive. Under `CCN(N=Nc1cccc([N+](=O)[O-])c1)c1cccc([N+](=O)[O-])c1` stands “inactive”. `CC1CC(C)CN(Cc2nc(N)nc(Nc3ccccc3)n2)C1` (stereo not given): the outcome was inactive. With `NCCCCCc1nnc(SC/C=C/c2ccccc2)o1`, the compound was called inactive. `CN(CC(O)COc1ccc(OCC(O)CN(C)C2CCCCC2)cc1)C1CCCCC1` (stereo not given): the call was inactive. Consider `CCN(CC)CCOCCOc1cc(C)c(Cl)c(C)c1`, for which the outcome was inactive.

On to `O=C(NCCCO)Nc1ccc2nc(-c3ccco3)c(-c3ccco3)nc2c1`, for which the compound was called inactive. `COn1cnnc1-c1ccccc1`: the compound was classed as inactive.

In the case of `Cn1nc(SCC(=O)O)sc1=S`, the compound was classed as inactive. Under `C=CCNCCCCOc1c(Cl)cc(C)cc1Br` stands “inactive”; under `CCCCN1C(=O)Cc2c1nc(N)c1c(N)nc(N(CCC)CCC)c(C#N)c21`, “inactive”. In the case of `CCOc1ccc(C(O)Cn2c(=N)n(CCN3CCCCC3)c3ccccc32)cc1` (stereo not given), the result was inactive. As for `CN(C)CCNCc1ccccc1OC1CCCC1`, the result was inactive.

With `Cc1cc(C)cc(NC2=NC3(CCCCC3)N=C(N)N2)c1`, the outcome was inactive. Under `CC1CC(c2ccccc2)n2nc(NC(=O)c3cccs3)nc2N1` (stereo not given) stands “inactive”; under `O=C(CN1C2=NCCN2c2ccccc21)c1ccc(Br)cc1`, “active”; under `COc1cccc(-c2cc(C(F)(F)F)nc(N3CCC(C)CC3)n2)c1`, “inactive”. As for `Nc1nc(CN2CCCCCC2)nc(Nc2ccc(F)cc2)n1`, the call was inactive. With `CCN(CC)CC(O)COCCC12CC3CC(CC(C3)C1)C2` (stereo not given), the call was inactive.

Take `CC(C)COc1ccc(Cc2cnc(N)nc2N)cc1`: the call was active. Under `Cc1nc(Nc2ccc(F)cc2)[nH]c(=O)c1CCC(C)C` stands “inactive”; under `CCc1nnc(NC(=O)c2ccc3c(c2)C(=O)N(C(C)(C)C)C3=O)s1`, “inactive”. Under `CCN(CC)CCCNC(=O)c1cc(-c2ccc(Cl)cc2)on1` stands “inactive”; under `CC(NCc1ccc(N(C)C)cc1)C1CC2CCC1C2` (stereo not given), “active”; under `COc1ccc(CSc2nnc(C)n2N)cc1`, “inactive”.
